{"source": "paper PMC12136788", "binders": {"B1": {"name": "118497214_118499730_2480_CDS_ENSG00000065183_ENST00000349139|human|control|control (ssRNA)", "RNA": "GGGAGUUCUACAGUCCGACGAUCAUAAGAGAAAGGCAGCACAAGUAGAGAUUCUUCCAGCUCACUCGACUUGAUCCCUUUAAAAAUCUCUAAUACAUAAGCUGAAGGUGAGAUACUGCCAUAAGCCAUUAGGAUGGGGUUGCUCAACAGAGGAUUGAGCAUCA"}, "B2": {"name": "chr9:127911758:127911759:-_ENSG00000119414_ENST00000373547|hu_mus|FALSE|FALSE (ssRNA)", "RNA": "GGGAGUUCUACAGUCCGACGAUCUCUCAAACGAGUCCAAGGUGGGGUAGGAGGAGUGACAAAACUGAUAGAAAAACACUGCUAUUGACACCAUAACAAACAAUAAAUUUAGAUAAUUUAAAAUUAAAAAAAAAGGCAAGAGGCCAACAGAGGAUUGAGCAUCA"}, "B3": {"name": "chr16:46836887:46836888:-_ENSG00000155330_ENST00000285697|hu_mus|motif|central (ssRNA)", "RNA": "GGGAGUUCUACAGUCCGACGAUCACCAACAGAGUUUGAAGACAAAUAUCAGAGAAUAAGUCUUUGAUUGAUAAUUUUUCGGUUUAUUUCUGCCAAGGCAACUGAAAACACGAAAGCCUUCUCAUCAGAGAGGUUAGCAUAGAUCAACAGAGGAUUGAGCAUCA"}, "B4": {"name": "chr12:48362563:48362564:+_ENSG00000134291_ENST00000256686|hu_hu|hu_hu_hu_mus_False|1_68 (ssRNA)", "RNA": "GGGAGUUCUACAGUCCGACGAUCUCCGUCAAGCCCUUCGAUAGACCCUUGCGGGGGAAACUGUAAUAAUUCUAACUGGGGAAGGAAAAGAAACGCCAAAAACUUUCCAAAAAGCGGGGGUGGGGUGAGGCGGGAGGUUGGGAACAACAGAGGAUUGAGCAUCA"}, "B5": {"name": "chr12:48362563:48362564:+_ENSG00000134291_ENST00000256686|hu_hu|hu_hu_hu_mus_False|68_108 (ssRNA)", "RNA": "GGGAGUUCUACAGUCCGACGAUCUCCGAAGGGUGAAUCGAUAGACCCUUGCGGGGGAAACUGUAAUAAUUCUAACUGGGGAAGGAAAAGAAACGCCAAAAACUUUCCAAAAAGCGGGGGUGGGGUGAGGCGGGAGGGGGAGGUCAACAGAGGAUUGAGCAUCA"}, "B6": {"name": "chr12:48362563:48362564:+_ENSG00000134291_ENST00000256686|hu_hu|hu_hu_hu_mus_False|68_68 (ssRNA)", "RNA": "B4 RNA with U137G, U138G, G140A, A142G, A143U"}, "B7": {"name": "chr9:127911758:127911759:-_ENSG00000119414_ENST00000373547|hu_mus|motif|central (ssRNA)", "RNA": "B2 RNA with U82G, A83G"}, "B8": {"name": "chr5:61651017:61651018:+_ENSG00000068796_ENST00000381103|hu_hu|FALSE|FALSE (ssRNA)", "RNA": "GGGAGUUCUACAGUCCGACGAUCCCUAUGUUCAUCAAUAGGAUCUGCUGUUGUUAAUGGUCUAUAAUCCAAACUUCCUCUAAAGUCUCUGAUCAUACACAUAAUUUCAUAAUUUGGGUUUGUAGCAUCAACGUCCUGGGCUCUCAACAGAGGAUUGAGCAUCA"}, "B9": {"name": "chrX:131339380:131339381:-_ENSMUSG00000033436_ENSMUST00000035559|mus_hu|FALSE|FALSE (ssRNA)", "RNA": "GGGAGUUCUACAGUCCGACGAUCACUGAGAAGUUUCUUCAACAUAUCUGGAUUUUCAGCAAAAUUCGAAAGGAUUUUCAAAAUCUCAACCUUGAUUUUUCCACCUCCCUGAGAUAGCAAACGGAAAAAGUUUGCAAUGGAAUUCAACAGAGGAUUGAGCAUCA"}, "B10": {"name": "chr8:95500983:95500984:-_ENSG00000164944_ENST00000437199|hu_hu|hu_hu_hu_mus_True|58_68 (ssRNA)", "RNA": "GGGAGUUCUACAGUCCGACGAUCAGAACACAUCUAUCGAGUAAAGGACCGUACAUGACGGCCUCUAACCACUGCCUCCACUAACAACUUUCCUCUCGAGCCUCCACUGCCGCUAUUUGUACUAGCCCAGGACGGUCCCAGGCCCAACAGAGGAUUGAGCAUCA"}, "B11": {"name": "37721237_37722996_1653_CDS_ENSG00000082068_ENST00000265107|human|control|control (ssRNA)", "RNA": "GGGAGUUCUACAGUCCGACGAUCUGCCUUCCGCUGGGUUUUAACCACACAUAAUUUUGCUCCCCUCUGACUCUUGUUGGGGUCGUAAUAGACUUUAGCCAAUCCAUUUCCAGUUCCAACCAUGAUCUGGUUCAGCUUUGGAUGCAACAGAGGAUUGAGCAUCA"}, "B12": {"name": "55795476_55800851_1969_CDS_ENSG00000138041_ENST00000407823|human|control|control (ssRNA)", "RNA": "GGGAGUUCUACAGUCCGACGAUCCCGCCUCAUAAAGCGAAGGGCACACAAGGCCAGAAAAGUGUGCUUUGAAUUCAUCAAGACCAAGACUCUUCUUAGCAAGUCCUUGUUCAUAAUAUAGUUUUUUAUGUGAUAUGUGUGAUGCAACAGAGGAUUGAGCAUCA"}, "B13": {"name": "chr19:8913615:8913616:-_ENSMUSG00000071658_ENSMUST00000096259|mus_hu|mus_mus_mus_hu_False|1_98 (ssRNA)", "RNA": "GGGAGUUCUACAGUCCGACGAUCAGGGUACCAAAACACCCUGCCUCAAAUGGGUGCCCCACCCAGUAGGGAGUUGCAGCUGAAAGUAUCUGAUGCAGAAGCAGUGACUAUACGAAAGGAGGCCCCUGGGGAGGGCCCGAGAUCCAACAGAGGAUUGAGCAUCA"}}, "note": "Residue numbers refer to the chain shown, from its start. In all, about 24,000 sequences were measured (“enrichment r”: median about 0.99, highest 2% from about 3.7 on). This is one part of a sample in which the highest values are shown more often than they occur.", "data": [{"target": "T1, UNK ZnF1-3 (human, UniProt Q9C0B0 31-174)", "T1 sequence": "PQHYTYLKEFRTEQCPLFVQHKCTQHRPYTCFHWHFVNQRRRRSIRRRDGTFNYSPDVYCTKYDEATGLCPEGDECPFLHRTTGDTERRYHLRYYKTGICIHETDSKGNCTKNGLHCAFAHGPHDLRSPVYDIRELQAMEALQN", "experiment": "nsRBNS (natural sequence RNA bind-n-seq); RBNS binding buffer (assumed for nsRBNS): 25 mM Tris pH 7.5, 150 mM KCl, 3 mM MgCl2, 0.01% Triton X-100, 500 ug/ml BSA, 20 U/ml SUPERase-In, 4 C; UNK is unkempt and MSI1 is Musashi-1; names of the RNAs are library labels; protein concentration not given here; high values mean tight binding", "units": {"binding signal": "enrichment R"}, "values": [{"binder": "B1", "binding signal": 1.8}, {"binder": "B2", "binding signal": 10.5}, {"binder": "B3", "binding signal": 0.868}, {"binder": "B4", "binding signal": 3.33}, {"binder": "B5", "binding signal": 3.2}, {"binder": "B6", "binding signal": 4.07}, {"binder": "B7", "binding signal": 14}, {"binder": "B8", "binding signal": 1.64}, {"binder": "B9", "binding signal": 0.897}, {"binder": "B10", "binding signal": 1.3}, {"binder": "B11", "binding signal": 0.501}, {"binder": "B12", "binding signal": 2.04}, {"binder": "B13", "binding signal": 1.7}]}]}
